Measurements published in ChEMBL document CHEMBL1201862, “PubChem BioAssay data set” (2004).
Among all 400,000 compounds or so, about 2,100 (0.53%) were called active. Not shown: some 14% with an inconclusive outcome. The rule behind the calls is not given here. The full list was thinned out, with actives kept by preference.

target: Ataxin-2 (Homo sapiens) (UniProt Q99700); test: qHTS for Inhibitors of ATXN expression.; assay type: functional
Sequence (Q99700 whole entry): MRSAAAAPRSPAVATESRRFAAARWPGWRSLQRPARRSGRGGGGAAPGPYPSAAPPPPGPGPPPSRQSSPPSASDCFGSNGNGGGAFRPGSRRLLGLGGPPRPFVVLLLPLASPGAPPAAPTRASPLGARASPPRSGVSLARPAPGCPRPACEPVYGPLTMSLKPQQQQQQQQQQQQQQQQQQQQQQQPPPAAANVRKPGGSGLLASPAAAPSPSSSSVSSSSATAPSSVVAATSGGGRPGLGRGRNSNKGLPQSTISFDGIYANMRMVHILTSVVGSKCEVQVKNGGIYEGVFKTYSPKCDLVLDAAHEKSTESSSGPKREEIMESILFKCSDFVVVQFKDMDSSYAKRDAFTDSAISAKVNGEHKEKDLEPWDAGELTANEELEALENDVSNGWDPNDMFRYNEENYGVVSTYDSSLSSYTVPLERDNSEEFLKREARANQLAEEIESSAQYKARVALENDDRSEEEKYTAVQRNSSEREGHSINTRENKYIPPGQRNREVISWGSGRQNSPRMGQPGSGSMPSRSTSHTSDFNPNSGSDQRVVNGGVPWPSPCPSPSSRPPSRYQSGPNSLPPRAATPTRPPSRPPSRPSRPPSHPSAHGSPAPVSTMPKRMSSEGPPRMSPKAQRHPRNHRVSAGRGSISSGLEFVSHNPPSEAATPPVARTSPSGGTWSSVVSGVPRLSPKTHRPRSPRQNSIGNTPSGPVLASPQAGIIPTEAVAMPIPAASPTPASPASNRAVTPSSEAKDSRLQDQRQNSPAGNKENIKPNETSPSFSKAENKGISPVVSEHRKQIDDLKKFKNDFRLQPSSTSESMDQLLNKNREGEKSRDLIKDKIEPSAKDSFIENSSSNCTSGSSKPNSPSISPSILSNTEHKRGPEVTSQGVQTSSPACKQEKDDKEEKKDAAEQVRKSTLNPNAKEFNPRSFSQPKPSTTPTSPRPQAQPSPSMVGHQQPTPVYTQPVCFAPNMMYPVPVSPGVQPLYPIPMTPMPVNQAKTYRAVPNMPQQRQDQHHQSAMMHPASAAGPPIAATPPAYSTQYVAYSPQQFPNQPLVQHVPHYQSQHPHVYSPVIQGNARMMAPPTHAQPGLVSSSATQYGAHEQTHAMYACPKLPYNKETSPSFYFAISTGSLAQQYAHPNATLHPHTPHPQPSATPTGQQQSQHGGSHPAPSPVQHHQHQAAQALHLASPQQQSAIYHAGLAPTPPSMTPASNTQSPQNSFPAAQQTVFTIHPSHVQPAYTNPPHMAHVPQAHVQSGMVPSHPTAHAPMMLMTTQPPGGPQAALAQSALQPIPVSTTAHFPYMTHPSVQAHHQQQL

Compound	Potency
Cc1ccc([N+](=O)[O-])cc1N/C=C1\CCCCC1=O	inactive
CC(/C=N\NC(=O)Cn1cncn1)=C/c1ccc(C(C)C)cc1	inactive
Cc1ccc(CNC(=O)c2ccc3c(O)c(O)c(-c4ccc(C)cc4)nc3c2)cc1	inactive
Cc1ccc(/C=N/Nc2nc3ccccc3s2)o1	inactive
COC(=O)CSc1nc(N)c2c3c(sc2n1)C(c1ccccc1)SC(c1ccccc1)C3 (configuration not stated)	35.5 µM (active)
CCN1C(=O)/C(=C/C2=Cc3ccccc3OC2C)SC1=S (configuration not stated)	inactive
O=C(CSc1nnnn1C1CCCCC1)N1CCN(C(=O)c2ccco2)CC1	inactive
COc1ccc2nc(NN=C3C(=O)CC(C)(C)CC3=O)sc2c1	33.6 µM (active)
O=C1C(Cl)=C(NC2CCCCC2)C(=O)N1Cc1ccccc1	inactive
O=C(NN=Cc1cc([N+](=O)[O-])ccc1O)c1cccc2ccccc12	33.6 µM (active)
CC(C)C[C@H]1COc2cccc(N3CCN(Cc4ccccc4F)CC3)c2S(=O)(=O)N1	12.6 µM (active)
Cc1cccn2cc(-c3cc4ccccc4oc3=O)nc12	inactive
COc1cc(Br)cc(/C=N/NC(=O)Cc2ccccc2)c1O	inactive
COC(=O)c1ccc(NC(=O)c2c(NCc3ccc(OC)c(OC)c3)sc3c2CCCC3)cc1	17.8 µM (active)
Cc1cc2c(cc1C)NC(CC(=O)Nc1ccccc1)C(=O)N2 (configuration not stated)	inactive
CCOc1ccc2nc(NCCCNC(=O)c3cc(OC)c(OC)c(OC)c3)c(C#N)cc2c1	inactive
CC(C)CCn1c(=O)c2ccccc2n2c(S)nnc12	inactive
Cc1ccc(S(=O)(=O)N2CCCCC2)cc1C(=O)Nc1ccc(S(=O)(=O)Nc2ncccn2)cc1	inactive
CCOC(=O)c1ccc(NS(=O)(=O)c2c(C)n(C)c(=O)n(C)c2=O)cc1	inactive
CCN(C(=O)Cc1c(C(=O)O)n(CC)c2ccccc12)c1ccccc1C	inactive
CCCc1nnc(NC(=O)c2nc(S(=O)(=O)Cc3ccc(C)cc3)ncc2Cl)s1	39.8 µM (active)
Cc1ccccc1C(=O)OC1CCN(C)CC1	inactive
O=[N+]([O-])c1ccc(/C=N/Nc2ncc(-c3ccccc3)cn2)cc1	inactive
COc1ccccc1-n1c([S-])c(C(=O)Nc2ccccc2C(F)(F)F)[n+]2ccc(C(=O)NCCO)cc12	inactive
COc1ccc(C2CC(c3cccc(Br)c3)=NN2c2ccc(S(N)(=O)=O)cc2)cc1 (configuration not stated)	inactive

Compound	Potency
NC(Cc1ccc(F)cc1)c1csc(Nc2nccc(C(F)(F)F)n2)n1 (configuration not stated)	39.8 µM (active)
COc1cc2cc(CNc3ccccc3)c(=O)n(CC(=O)Nc3ccccc3)c2cc1OC	inactive
O=C(CCCSc1nc(O)c2ccccc2n1)c1ccccc1	inactive
CCCC(=O)n1nc(-c2ccc(C)cc2)nc1NCc1ccco1	inactive
COc1cccc(/C=C/c2nc(C#N)c(N(C)Cc3ccccc3)o2)c1	inactive
COc1ccccc1CNc1nc(NCC2CC2)nc2ccsc12	15.8 µM (active)
O=C(NNC(=O)NC1CCCCC1)NC1CCCCC1	inactive
COCCNC(=O)Cc1c(C)c2c(cc(C)c3c(C)coc32)oc1=O	inactive
CCC1C/C(=C\c2cccnc2)C(=O)/C(=C/c2cccnc2)C1 (configuration not stated)	14.1 µM (active)
Cn1c2ccccc2c(=O)c2ccc(F)cc21	inactive
Cc1cccc(NC(=O)c2cc(Cl)nc3ccccc23)n1	inactive
O=C(O)CSCC(=O)NCc1csc2ccc(Cl)cc12	inactive
CCOc1ccccc1N(CC)C(=O)Cn1ncc2c1-c1ccccc1OC2	39.8 µM (active)
CCN(CC)c1ccc(/C=C/c2cc(-c3ccccc3)c3ccccc3n2)cc1	inactive
COc1cc(-c2nc3ccccn3c2/N=C/c2cccc(OC)c2O)ccc1O	inactive
O=C(N/N=C/c1cc2c3c(c1O)CCCN3CCC2)c1ccccc1O	inactive
COc1ccc(OC)c(NC(=O)c2cnc(Nc3ccc(C)c(Cl)c3)c3ccccc23)c1	inactive
CCN1CCN(Cc2c(O)ccc3c(C)c(-c4ccccc4)c(=O)oc23)CC1	inactive
Cc1cccn2c(=O)c3cc(C#N)/c(=N\C(=O)c4ccncc4)n(CCCOC(C)C)c3nc12	inactive
COCCN1C=C(C(=O)OC)C(c2ccc(Cl)cc2)C(C(=O)OC)=C1	inactive
O=C(COc1ccccc1C(=O)NCc1ccncc1)Nc1ccc(Br)cc1	inactive
CCCNC(=O)/C=C/C(=O)O	inactive
CC12CCC(C(=O)N(CC3CO3)C1=O)C2(C)C (configuration not stated)	inactive
Oc1nc2c(O)ncnc2nc1-c1ccccc1	inactive
Cc1ccc2oc(=O)c3cnn(CC(=O)Nc4ccccc4N4CCN(C)CC4)c3c2c1	7.08 µM (active)

Compound	Potency
CCCCCn1c(CCNC(=O)c2cccc(C)c2)nc2ccccc21	31.6 µM (active)
CCOCCCn1c(=N)c(C(=O)NCc2cccnc2)cc2c(=O)n3cc(C)ccc3nc21	inactive
Cc1cc(NC(=O)/C(C#N)=C/c2ccc(-c3ccc(SC(F)F)cc3)o2)n(-c2ccccc2)n1	inactive
COc1cc(CCNC2=CC(=O)c3ncccc3C2=O)ccc1O	16.8 µM (active)
COc1ccc(-c2c(C)c3ccc(O)c(CN4CCN(C)CC4)c3oc2=O)cc1OC	inactive
CCN(CC)S(=O)(=O)c1ccc(NC(=O)c2ccc3c(=O)n4c(nc3c2)CCCCC4)cc1	11.2 µM (active)
Cc1ccc(-n2cc(CNCCCn3cccn3)c(-c3cccc(C)c3)n2)cc1	20 µM (active)
COc1ccc(OC(F)(F)F)cc1CC1(C)C(=O)Nc2ccc(-c3ccsc3)cc21 (configuration not stated)	39.8 µM (active)
Cc1ccc(Cl)c(OCCCCN(C)Cc2ccccc2)c1	28.2 µM (active)
Cc1ccc(C(=O)Nc2c(C)cc(-c3ccccc3)oc2=O)cc1	inactive
CC1(C)C/C(=N\O)C(C(O)c2cccc([N+](=O)[O-])c2)C(C)(C)N1 (configuration not stated)	inactive
CC(C)(C)c1ccc(C(=O)O/N=C(\N)Cc2cccs2)cc1	31.6 µM (active)
COc1cccc(/C=N/NC(=O)c2ccc(=O)n(C)c2)c1O	inactive
CC1(C)Cc2c(C#N)c(NCCO)nc(-c3ccco3)c2CO1	inactive
CCOc1ncccc1C(=O)OCC(=O)NC(=O)NC(C)C	inactive
CCCCN1C(=O)c2cccc3cc(O)cc(c23)C1=O	inactive
N=c1oc2cc(O)ccc2cc1C(=O)Nc1ccc(Br)cc1	inactive
C=CC[C@H](CC(=O)N(CCO)Cc1ccccc1)C(=O)N[C@H](COC(=O)[C@@H](CC=C)Cc1ccc(F)cc1)Cc1ccccc1	22.4 µM (active)
Cc1ccc(-c2cc(C#N)c(=O)n(Cc3c(Cl)cccc3Cl)c2)cc1	inactive
O=C(Nc1ccc(Cl)cc1)c1cnn2c1NC(c1ccccc1)=CC2c1ccccc1 (configuration not stated)	inactive
Oc1nc(-c2ccccc2)nc2sc(-c3ccccc3)cc12	inactive
CCOC(=O)C1=C(CN2CCN(c3ccc(OC)cc3)CC2)NC(=O)NC1c1ccc(Cl)cc1 (configuration not stated)	39.8 µM (active)
COc1ccc(CN(CCC(c2ccccc2)c2ccc(OC(C)C)cc2)C(=O)CCl)cc1OC (configuration not stated)	6.31 µM (active)
Oc1ccc(N=Nc2n[nH]c(-c3ccc(Cl)cc3)n2)cc1	35.5 µM (active)
CCC/C=C/c1ccc(CN2C(CC(C)C)C(=O)N(Cc3cn(CCC4OCCO4)nn3)CCS2(=O)=O)cc1 (configuration not stated)	35.5 µM (active)

Compound	Potency
OC[C@@H]1[C@@H](c2ccccc2)C(c2cccc(Cl)c2)=NN1c1ccccc1	inactive
Cc1cc(-c2ccccc2)nc2oc(C(=O)NN)c(N)c12	inactive
CCOc1ccccc1NC(=O)CN1C(=O)COc2ccccc21	inactive
CSc1ccc(CN(C)CC(=O)Nc2ccc(C)cc2Br)cc1	inactive
COc1ccc(CNCCC(c2ccc(OC(C)C)cc2)C(C)C)cc1OC (configuration not stated)	25.1 µM (active)
Cc1cccc(CNC(=O)CCCn2nc(C)c3c(C)n(-c4ccccc4)nc3c2=O)c1	inactive
Fc1ccc(Br)cc1C1C=C(c2ccc(Br)cc2)Nc2ncnn21 (configuration not stated)	inactive
Cc1cccn2c(=O)c3cc(C(=O)NCc4ccccc4)c(=N)n(CCOCCO)c3nc12	inactive
CCCn1c(=N)c(C(=O)NCC2CCCO2)cc2c(=O)n3cccc(C)c3nc21 (configuration not stated)	inactive
CCN1CCN(c2cc(C)c3cc(NC(=O)c4cccc(OC)c4)ccc3n2)CC1	inactive
Cc1ccc(C)n1NC(=O)c1ccc([N+](=O)[O-])cc1	inactive
O=C(CSc1nccc(-c2cccs2)n1)Nc1cccc(Cl)c1Cl	inactive
CN1C=CC(=C[N+](=O)[O-])N(C)C1=O	17.8 µM (active)
COc1cccc(C(=O)Oc2c(Sc3ccc(C)cc3)c(C)nn2C(C)(C)C)c1OC	20 µM (active)
CCOC(=O)c1cc([N+](=O)[O-])cc([N+](=O)[O-])c1Sc1[nH]cnc2ncnc1-2	29.9 µM (active)
Cc1ccccc1/C=C/c1cc[n+](C)cc1	inactive
Cc1ccc(NC(=S)NCc2ccccc2)cc1C	inactive
Cc1cccc(-n2cnc3cc(C(=O)NCCN4CCOCC4)ccc32)c1	inactive
O=C1NC2c3c(I)sc(I)c3C(=O)C2O1 (configuration not stated)	39.8 µM (active)
Cc1ccc(N(Cc2cc3ccccc3nc2O)C(=O)c2cccs2)cc1	inactive
CC1=C(C(=O)N2CCCCCC2)CC(CC(=O)NCCCCc2ccccc2)C(=O)N1CCC1=CCCCC1 (configuration not stated)	17.8 µM (active)
O=C(O)c1cc(Cl)c(Cl)cc1C(=O)N(Cc1ccccc1)Cc1ccccc1	inactive
